Molecules are shown by their SMILES. Records with an inconclusive call do not appear. Some structures have more than one record in an assay (separate samples or runs), and their calls can disagree. Calls of active or inactive are those of the source. Rule for the calls: active = hit-call score of the fitted dose curve at least 0.9, where 1 is the maximum; inconclusive = response in the unintended direction; inactive = score below 0.9.

In general, AC50 refers to the concentration giving half of the maximal activity seen.

human RAR-related Orphan Receptor gamma (RORg), RORC (gene 6097), sequence (P51449 whole entry, looked up, the tested form may be a part): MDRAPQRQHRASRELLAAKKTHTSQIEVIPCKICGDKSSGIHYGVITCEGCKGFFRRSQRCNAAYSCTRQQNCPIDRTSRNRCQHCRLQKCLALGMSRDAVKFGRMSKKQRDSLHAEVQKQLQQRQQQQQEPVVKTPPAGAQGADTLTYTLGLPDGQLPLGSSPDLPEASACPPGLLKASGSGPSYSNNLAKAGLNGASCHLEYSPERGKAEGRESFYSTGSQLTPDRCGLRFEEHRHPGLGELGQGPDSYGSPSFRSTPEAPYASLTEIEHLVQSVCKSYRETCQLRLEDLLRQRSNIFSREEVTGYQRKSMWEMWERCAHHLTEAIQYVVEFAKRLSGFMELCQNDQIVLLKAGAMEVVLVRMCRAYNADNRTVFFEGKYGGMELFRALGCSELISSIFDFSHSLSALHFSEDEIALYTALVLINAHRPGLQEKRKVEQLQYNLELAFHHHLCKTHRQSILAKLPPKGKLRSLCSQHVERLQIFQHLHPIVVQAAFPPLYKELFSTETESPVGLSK
human RAR-related Orphan Receptor beta (RORb), RORB (gene 6096), sequence (Q92753 whole entry, looked up, the tested form may be a part): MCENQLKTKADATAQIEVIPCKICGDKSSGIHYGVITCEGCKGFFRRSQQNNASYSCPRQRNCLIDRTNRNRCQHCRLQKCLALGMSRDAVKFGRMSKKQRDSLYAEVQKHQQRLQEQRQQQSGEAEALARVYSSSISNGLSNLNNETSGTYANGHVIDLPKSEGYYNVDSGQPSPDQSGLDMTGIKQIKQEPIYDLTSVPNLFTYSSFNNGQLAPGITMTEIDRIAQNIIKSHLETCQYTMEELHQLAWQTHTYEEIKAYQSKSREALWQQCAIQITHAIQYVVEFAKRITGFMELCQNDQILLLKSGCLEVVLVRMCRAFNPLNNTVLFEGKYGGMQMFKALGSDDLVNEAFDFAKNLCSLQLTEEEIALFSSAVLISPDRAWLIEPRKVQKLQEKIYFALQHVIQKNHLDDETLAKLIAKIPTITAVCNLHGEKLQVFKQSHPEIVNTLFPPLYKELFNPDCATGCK

The first experiment addresses human RAR-related Orphan Receptor beta (RORb), RORB (gene 6096) (UniProt Q92753). Briefly: ATG_RORb_TRANS: Attagene TRANS-FACTORIAL HepG2 Assay for human RAR-related Orphan Receptor beta (RORb) (AID 2283010).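 For AC50: potency for increased reporter mRNA meaning activation of RORb-Gal4 chimera.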 The essentials: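 HepG2 cells transiently transfected with GAL4-UAS reporter units expressing chimeric NR-Gal4 protein; reporter mRNA measured 24 h after dosing by RT-PCR, 6-FAM labelling and capillary electrophoresis. Gain-of-signal fitted relative to DMSO baseline.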
Take `CC(C)(c1ccc(O)cc1)c1ccc(O)cc1`: the result was inactive.

Turning to `O=C(Nc1ccc([N+](=O)[O-])cc1Cl)c1cc(Cl)ccc1O`, the outcome was inactive.

On to `CCCCOC(=O)[C@@H](C)Oc1ccc(Oc2ccc(C(F)(F)F)cn2)cc1`, for which the compound was called inactive.

Consider `O=C(c1ccc(O)cc1O)c1ccc(O)cc1O`, for which the compound was called inactive.

For the compound `N#CSCSc1nc2ccccc2s1`, the AC50 is 12.3 µM (active) and the outcome was inactive.

Take `CC(C)CCCCCCc1ccc(O)cc1`: the outcome was inactive.

For `CCNc1nc(N)nc(Cl)n1`, the compound was called inactive.

As for `COC(=O)c1c(Cl)nn(C)c1S(=O)(=O)NC(=O)Nc1nc(OC)cc(OC)n1`, the outcome was inactive.

On to `COC(=O)c1ccc(CNS(C)(=O)=O)cc1S(=O)(=O)NC(=O)Nc1nc(OC)cc(OC)n1`, for which the call was inactive.

Consider `CCCOC(=O)c1ccc(C(=O)OCCC)nc1`, for which the compound was classed as inactive.

Consider `CCCCOC(=O)C(C)Oc1ccc(Oc2ccc(C(F)(F)F)cn2)cc1` (stereo unspecified), for which the result was inactive.

Another experiment concerns the target human RAR-related Orphan Receptor gamma (RORg), RORC (gene 6097) (UniProt P51449). Nature of the experiment: ATG_RORg_TRANS: Attagene TRANS-FACTORIAL HepG2 Assay for human RAR-related Orphan Receptor gamma (RORg) (AID 2283011).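 For AC50: potency for induction of reporter transcripts above DMSO so activators.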 The essentials:
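Chimeric RORg-Gal4 transactivation in transfected HepG2; 24 h exposure; RT-PCR/capillary electrophoresis readout of reporter mRNA, DMSO baseline.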
`O=C(O)C1(C(=O)Nc2ccc(Cl)cc2Cl)CC1`: the compound was called inactive.

In the case of `O=C(c1ccc(O)cc1O)c1ccc(O)cc1O`, the outcome was inactive.

On to `CC(C)(C)[C@@H](O)[C@@H](Cc1ccc(Cl)cc1)n1cncn1`, for which the compound was called inactive.

On to `c1ccc2[nH]c(-c3cscn3)nc2c1`, for which the compound was classed as inactive.

For the compound `CCC(C)OC(=O)N1CCCCC1CCO` (stereo unspecified), the compound was classed as inactive.

Take `N#CSCSc1nc2ccccc2s1`: the concentration at half-maximal activity (AC50) was 11.9 µM (active) and the outcome was inactive.

Turning to `CCN(Cc1c(F)cccc1Cl)c1c([N+](=O)[O-])cc(C(F)(F)F)cc1[N+](=O)[O-]`, the outcome was inactive.

Consider `C[C@]12C[C@H](O)[C@H]3[C@@H](CCC4=CC(=O)CC[C@@]43C)[C@@H]1CC[C@@H]2C(=O)CO`, for which the call was inactive.

On to `CCCN(CCC)c1c([N+](=O)[O-])cc(C(F)(F)F)c(N)c1[N+](=O)[O-]`, for which the result was inactive.

For `COC(=O)c1ccc(CNS(C)(=O)=O)cc1S(=O)(=O)NC(=O)Nc1nc(OC)cc(OC)n1`, the result was inactive.

Turning to `CCSC(=O)N(CC(C)C)CC(C)C`, the result was inactive.

Consider `CCCCOC(=O)C(C)Oc1ccc(Oc2ccc(C(F)(F)F)cn2)cc1` (stereo unspecified), for which the outcome was inactive.

`CC(=O)S[C@@H]1CC2=CC(=O)CC[C@]2(C)[C@H]2CC[C@@]3(C)[C@@H](CC[C@@]34CCC(=O)O4)[C@H]12`: the call was inactive.

(Values after PubChem BioAssay (EPA / NIEHS).)
